Growth data for seven compounds are collected here from PubChem BioAssay (NCI).

About 83,000 compounds went through this panel and 20% of them were active in at least one assay; those are over-represented in the sample as a whole.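 Cells were grown in 96-well plates and exposed to the test compound at a single concentration for 48 hours; results are reported as percent growth, with values below 10 considered active.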 Values without a mark were called inactive. Calls of active or inactive are those of the source.

Common to all, as to test: NCI-60 one-dose screen, 48 h (100 = growth as untreated, 0 = no growth, -100 = all killed)
Settings in all cases: 10 µM unless noted

Assay [1] concerns HCT-15 colon.
The subject of assay [2] is HT29 colon.
For assay [3], the system named is SNB-75 CNS.
The test system of assay [4] is SNB-19 CNS.
The test system of assay [5] is U251 CNS.
In assay [6] the test system is PC-3 prostate.
The subject of assay [7] is SK-MEL-5 melanoma.
For assay [8], the system named is UACC-62 melanoma.
Assay [9] relates to LOX IMVI melanoma.
Assay [10] relates to SK-MEL-28 melanoma.
Assay [11] concerns SK-MEL-2 melanoma.
Assay [12] relates to EKVX NSCLC.
The subject of assay [13] is SN12C renal.
The test system of assay [14] is UO-31 renal.
For assay [15], the system named is TK-10 renal.
Assay [16] has as its system ACHN renal.
In assay [17] the test system is CAKI-1 renal.
Assay [18] has as its system A498 renal.
For assay [19], the system named is CCRF-CEM leukemia.
Assay [20] relates to MOLT-4 leukemia.

For `O=C(Nc1nc2cc(C(=O)N3CCN(C(c4ccccc4)c4ccccc4)CC3)ccc2o1)c1ccc(NC2CCCCC2)c([N+](=O)[O-])c1`, the growth was 35.1% in assay [1]; 62.2% in [2]; 71.7% in [3]; 48.3% in assay [4]; 32.5% in assay [5]; 53.9% in assay [6]. Besides, the growth in assay [7] was 49.7%; in assay [8], 45.8%; in assay [9], 45.5%; in assay [10], 66.5%; in [11], 90.8%; in assay [12], 52.5%. In addition, the growth is 53.8% in assay [13]; 66.5% in assay [14]; 84.5% in assay [15]; 47% in assay [16]; 54.5% in assay [17]; 76.2% in assay [18]. The growth in [19] was 28.3%.

As to `Cc1c2cnccc2c(C)c2c1c1cc(C#N)ccc1n2C`, the growth is -20.6% (active) in [1]; -18.9% (active) in assay [2]; -35.8% (active) in [3]; -1.41% (active) in assay [4]; -10.5% (active) in assay [5]; -17.2% (active) in assay [6]. Also, the growth is -98.7% (active) in [7]; -52.6% (active) in assay [8]; -35.6% (active) in assay [9]; -39.7% (active) in assay [10]; -75.4% (active) in [11]; -3.54% (active) in [12]. Also, the growth in assay [13] was -5.29% (active); in assay [14], -4.29% (active); in assay [15] it was -13% (active); in assay [16] it was -2.32% (active); in [17], 6.63% (active); in [18], -65.6% (active). The growth in [19] is -16.8% (active); in assay [20] it was -11.2% (active).

For `COc1ccccc1CNc1c2ccccc2nc2ccccc12`, the growth in [1] is 26%; in [2] it was 17.7%; in [3], 63.5%; in [4] it was 35.8%; in [5] it was 38.6%; in [6], 43.2%. For the same compound, the growth is 59.2% in [7]; 60.5% in assay [8]; 18.9% in assay [9]; 80% in assay [10]; 73.5% in [11]; 65.7% in assay [12]. The growth was 34.7% in [13]; 33.7% in [14]; 55.5% in assay [15]; 22.7% in assay [16]; 45.7% in [17]; 13.3% in [18]. Besides, the growth in [19] was 37.5%.

For the compound `NC(Cc1ccc(O)c([N+](=O)[O-])c1)C(=O)O` (stereo unspecified), the growth in assay [1] was 98.5%; in assay [2] it was 99.1%; in assay [3], 97.2%; in [4], 105%; in [5], 97.2%; in assay [6], 90.5%. In addition, the growth is 105% in [7]; 103% in assay [8]; 94.3% in assay [9]; 99.9% in assay [10]; 109% in [11]; 111% in [12]. In addition, the growth in assay [13] was 95.7%; in assay [14] it was 88.2%; in assay [15] it was 94.4%; in assay [16], 99.2%; in assay [17], 93.9%; in assay [18], 105%. Besides, the growth was 88.7% in [19] and 96% in assay [20].

For `CN(C)c1ccc(C(=O)OCCCCCCl)cc1`, the growth is 100% in assay [1]; 99.1% in assay [2]; 78.4% in assay [3]; 95.6% in assay [4]; 99.7% in assay [5]; 87.1% in assay [6]. Moreover, the growth is 98.5% in assay [7]; 94.5% in [8]; 102% in assay [9]; 103% in [10]; 94.7% in assay [11]; 96.9% in assay [12]. Moreover, the growth in [13] is 96%; in assay [14], 77.8%; in assay [15], 96.5%; in assay [16], 102%; in [17] it was 89.1%; in [18], 83.9%. The growth in assay [19] is 122%; in assay [20], 86.1%.

Take `N#Cc1ccc(O)c(C2=NCC(c3ccccc3)O2)c1` (stereo unspecified): the growth was 20.8% in [1]; 46.2% in [2]; 74.9% in assay [3]; 46% in [4]; 19.6% in [5]; 31.6% in assay [6]. For the same compound, the growth is 39.1% in assay [7]; 37.8% in assay [8]; 25.9% in [9]; 86.4% in assay [10]; 50.6% in [11]; 37.1% in assay [12]. Further, the growth is 41.7% in [13]; 20.1% in [14]; 52.2% in [15]; 40.5% in [16]; 8.26% (active) in [17]; 63.5% in assay [18]. In addition, the growth is 28.1% in [19] and 18.7% in [20].

Regarding `Cc1nc2sc(C(=O)Nc3cccc(Br)c3)c(N)c2cc1C(O)c1ccccc1` (stereo unspecified), the growth was 21% in assay [1]; 18.1% in [2]; 55.4% in [3]; 33.8% in [4]; 11.1% in assay [5]; 30.2% in assay [6]. Also, the growth is 17.9% in [7]; 26.2% in assay [8]; 48% in [9]; 61.9% in assay [10]; 47.2% in assay [11]; 48.5% in [12]. For the same compound, the growth in [13] is 22.4%; in assay [14], 48.4%; in [15], 58%; in assay [16], 33.2%; in assay [17] it was 46.4%; in assay [18] it was 5.68% (active).
